# SARS 3CLpro inh: SARS-CoV 3CLpro protease inhibition; recombinant SARS-CoV 3CLpro, quenched FRET peptide cleavage; inhibition, % at 6 µM; hit rate 0.14% among 290,000; in the data active = inhibition above about 12%
# PrPC TRFRET: reduces human prion protein on the cell surface; P04156; cell surface PrPC, TR-FRET read-out; inhibition, % at 13.8 µM; hit rate 0.43% among 370,000; AID 720596; in the data active = inhibition above about 24%
# CCHF vOTU inh-1: blocks the CCHF virus ovarian tumor domain protease; AID 651958; CCHFV vOTU protease, Pep-AMC fluorescence; hit rate 0.55% among 370,000; inhibition, % at 11.5 µM
# PrP 5UTR inh: inhibition of PrP 5' UTR reporter expression. cell-based PrP 5' UTR mRNA reporter, plate reader. inhibition, % (test concentration not listed). hit rate 0.35% among 340,000. AID 488862; in the data active = inhibition above about 52%
# CCHF vOTU inh-2: CCHFV vOTU protease inhibition, confirmation. shares compounds with CCHF vOTU inh-1. Recombinant CCHFV vOTU, Pep-AMC fluorescence. inhibition, % at 11.5 µM. hit rate 17% among 1,900. AID 686976
# Numbers stand for hits; – = inactive; · = not tested or not shown. Hits are enriched below; roughly 1.3% of the tested compounds scored in any of these assays. Cut-off read from the data, not from the text of the source, unless noted: active = inhibition above about 30%; inactive = the rest.
SMILES,SARS 3CLpro inh,PrPC TRFRET,CCHF vOTU inh-1,PrP 5UTR inh,CCHF vOTU inh-2
Nc1cc(S(=O)(=O)O)cc([N+](=O)[O-])c1O,–,–,31,–,–
Cc1ccc(-n2c(SCC(=O)N(C)C)nnc2-c2ccco2)cc1,–,–,–,–,·
COc1ccc2c(C(=O)CN3CCN(CCO)CC3)c[nH]c2c1,–,–,–,–,·
COc1ccc(C=NNc2ccc(S(=O)(=O)Nc3ccccc3C(=O)O)cc2[N+](=O)[O-])c(OC)c1,·,·,·,–,·
O=C(NNC(=O)C1CCCO1)c1ccc(F)cc1 (stereo unspecified),–,–,–,–,·
COc1ccc(-n2nnnc2SCC(=O)c2cccc(OC)c2)cc1,–,–,30.8,–,–
CCCC[C@@H]1C=C(C(=O)O)[C@H](c2ccc(Cl)c(Cl)c2)N1S(=O)(=O)c1ccc(C)cc1,·,–,31.6,–,–
CCN(CC)CCCN1C(=O)C(=O)/C(=C(/O)c2ccccc2)C1c1cc(OC)ccc1OC (stereo unspecified),·,–,53.8,–,–
CCOc1cc(/C=N/NC(=S)Nc2ccccc2C(F)(F)F)ccc1OCC(=O)N1CCOCC1,–,–,30,–,–
CC[n+]1c(/C=C/c2c[nH]c3ccccc23)ccc2cc(C)ccc21,–,–,34,–,–
Cc1cc(C)c2sc(N(CCCN(C)C)C(=O)c3ccc(Br)s3)nc2c1,–,–,31,–,–
Cc1ccccc1-c1nc(CS(=O)(=O)CC(=O)NCCc2ccccc2)c(C)o1,–,–,39,–,–
Cc1cccc(-c2noc(-c3ccc4c(c3)OCO4)n2)c1,–,–,–,–,·
CN(C)c1ccc(/C=N/NC(=O)Cn2nnc3ccccc32)cc1,–,–,–,–,·
CC(CC(=O)OCC(=O)NCc1ccc(Cl)cc1)c1ccccc1 (stereo unspecified),·,–,33,–,–
Cc1ccc(N(CN2C(=O)NC(C)(C)C2=O)CN2C(=O)NC(C)(C)C2=O)cc1,–,–,–,–,·
Cc1ccc([N+](=O)[O-])cc1N(CC(=O)Nc1ccc(S(=O)(=O)Nc2cccc(C(F)(F)F)c2)cc1)S(C)(=O)=O,–,–,29.8,–,–
COc1ccc(CCC(=O)NCCOc2ccc(C)cc2)cc1,–,–,–,–,·
O=C(c1cccc(S(=O)(=O)N2CCCC2)c1)N1CCN(c2ccccc2F)CC1,–,–,–,–,·
Cc1ccc(S(=O)(=O)N2CCN(C(=O)N3CCCC3)CC2)cc1,–,–,–,–,·
COCc1nc2oc3ccc(C)cc3c(=O)c2cc1C(=O)OC,–,–,–,·,·
O=C1Nc2ccccc2Sc2ccccc21,–,–,–,–,·
CCOC(=O)N(C)c1c(CC)nc2c(OCCC3CCCCC3)cccn12,·,–,30,·,–
O=C(O)c1ccc(NC(=S)NC(=O)C(c2ccccc2)c2ccccc2)cc1,–,–,–,–,·
COc1ccccc1C1/C(=C(/O)c2ccccc2)C(=O)C(=O)N1CCO (stereo unspecified),–,–,–,–,·
SMILES,SARS 3CLpro inh,PrPC TRFRET,CCHF vOTU inh-1,PrP 5UTR inh,CCHF vOTU inh-2
CN1c2ccccc2C(O)=C(C(=S)Nc2ccc(Cl)cc2)S1(=O)=O,–,–,31,–,–
CCCN(CC(=O)Nc1ccccc1OC)C(=O)c1ccc2[nH]c3c(c2c1)CC(C)CC3 (stereo unspecified),·,–,38,–,–
CCOC(=O)C1=C(COC(=O)c2ccc3ccccc3c2O)NC(=O)NC1C (stereo unspecified),·,–,36,–,–
Cc1nn(Cc2ccc(Cl)cc2)c(C)c1NC(=O)c1noc2c1CCCCC2,–,·,·,–,·
CC(C)(C)c1ccc(C(=O)N2CCOC23CCCCC3)cc1,·,–,34,·,–
CCOC(=O)C1(Cc2cccc(Cl)c2)CCCN(C(=O)c2ccc(COC)s2)C1 (stereo unspecified),–,–,31,–,–
C=CC[C@@H](CC(=O)N(CCO)Cc1ccccc1)C(=O)N[C@H](COC(=O)[C@@H](CC=C)CC(=O)OC(C)(C)C)c1ccccc1,·,–,31.6,–,–
CCOC(=O)C1=C(COC(=O)c2ccc([N+](=O)[O-])s2)NC(=O)NC1C (stereo unspecified),·,–,100,–,76
CCCCC[C@@H]1C=C(C(=O)O)[C@H](c2ccc(Cl)cc2)N1S(=O)(=O)c1ccc(C)cc1,·,–,31.8,–,–
Nn1cnnc1N/N=C\c1ccc(-c2ccccc2[N+](=O)[O-])o1,–,–,97,–,–
CC(=O)c1ccc(N2CCN(C(=O)c3ccc(OCc4c(C)noc4C)cc3)CC2)cc1,–,–,34,–,–
CC(C)(O)C#Cc1ccc(C(=O)N2CCN(c3ccc([N+](=O)[O-])cc3)CC2)cc1,–,–,–,–,·
CC1(C(=O)NCc2cccc(C(F)(F)F)c2)CCN1Cc1ccc(-c2ccccc2)o1 (stereo unspecified),·,–,34,·,–
CC(=O)NCCn1c(C)cc2ccccc21,·,–,–,–,·
COc1ccc(NC(=S)NNc2ccc(S(=O)(=O)Nc3ccccc3C(=O)O)cc2[N+](=O)[O-])cc1,–,–,33,–,–
O=C(NC1CCCCC1)C(c1ccncc1)N(C(=O)Cc1cccs1)c1ccccc1 (stereo unspecified),–,–,–,–,·
CC(C)CCn1c(N2CCN(c3cccc(Cl)c3)CC2)nc2c1c(=O)[nH]c(=O)n2C,–,–,–,–,·
COc1ccc(/C=N/NC(=O)c2nn(-c3ccccc3)c(=O)c3c(N)scc23)cc1,–,–,50.1,–,91.1
Cc1ccc(C)c(OC(C)C(=O)Nc2ccc(S(=O)(=O)Nc3nccs3)cc2)c1 (stereo unspecified),–,–,–,–,·
COc1ccc(/C=N/NC(=O)c2nn(-c3ccc(Cl)cc3)c(=O)c3c(N)scc23)cc1,–,–,33.0,–,38.6
O=C(CSc1nc2ccccc2c(=O)n1-c1ccccc1)N1CCc2ccccc2C1,–,–,–,–,·
CC1CCCC(NC(=O)COC(=O)C2=COCCO2)C1C (stereo unspecified),·,–,–,·,·
Cc1noc(C)c1COc1ccc(C(=O)N2CCN(c3cccc(Cl)c3)CC2)cc1,·,–,–,–,·
Cc1cc(C)c2sc(N(CCN(C)C)C(=O)c3c(F)cccc3F)nc2c1,–,–,–,–,·
CCOC(=O)N(CC)c1ccc(C(O)(C(=O)OCC)C(F)(F)F)cc1 (stereo unspecified),–,–,30.6,–,–
